Screens: PubChem, National Center for Advancing Translational Sciences (NCATS)
In the library only some 4.7% were active in any assay of this set; here they are far more common.
D1 potentiator: enhances dopamine response at the human D1 receptor | HEK293 TREx D1 cells, calcium flux, dopamine EC20 potentiation | potentiation, % at 10 µM | actives 0.036% (n = 360,000) | AID 504651; in the data active = potentiation above about 30%
Target sequence (P21728 whole entry, looked up): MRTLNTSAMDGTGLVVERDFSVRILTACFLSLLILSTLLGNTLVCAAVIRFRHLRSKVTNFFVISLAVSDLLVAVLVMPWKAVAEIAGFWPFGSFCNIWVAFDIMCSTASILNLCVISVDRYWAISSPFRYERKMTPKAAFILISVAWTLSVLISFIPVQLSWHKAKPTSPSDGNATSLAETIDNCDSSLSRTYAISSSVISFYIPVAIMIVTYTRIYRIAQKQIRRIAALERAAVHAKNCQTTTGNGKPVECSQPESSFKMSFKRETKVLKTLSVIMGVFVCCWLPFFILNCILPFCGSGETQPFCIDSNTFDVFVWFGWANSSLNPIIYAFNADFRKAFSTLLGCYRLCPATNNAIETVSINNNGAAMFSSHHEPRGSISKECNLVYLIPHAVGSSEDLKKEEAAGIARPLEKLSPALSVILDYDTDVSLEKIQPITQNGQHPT
D1 antag: antagonists of human D1 dopamine receptor; P21728; HEK293 TREx D1 cells, calcium flux, dopamine EC80; stronger effect = lower value; activity change, negative = inhibition, % at 10 µM; actives 3.2% (n = 360,000); AID 504652; in the data active = activity change below about -30%
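Kinetic fluorescence of a calcium dye serves as the read-out. D1-expressing Hek293 Trex cells, induced overnight at 30 C, are exposed to compound for 180 s before an EC80 dopamine addition, then read 180 s further.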
TRHR ag: activates the human TRH receptor; P34981; TRHR cells, calcium flux fluo-8, FDSS agonist mode; activation, % at 2 µM; actives 0.18% (n = 360,000)
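In this calcium-flux screen, cells bearing human TRHR are dye-loaded with fluo-8, baselined for 10 cycles, then exposed to library compounds; positive kinetic calcium responses during the agonist phase mark hits, with TRH as control.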
D1 ag: activates the human D1 dopamine receptor; P21728; actives 1% (n = 360,000); HEK293 T-REx D1 cells, calcium flux, agonist mode; AID 504660; activation, % at 2 µM
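Agonism was scored from calcium flux recorded over 180 s (1 read/s) after pintool compound addition, following a 10-cycle baseline. Cells were inducible force-coupled HEK293 TREx D1, plated overnight at 30 C and loaded with no-wash calcium dye.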
TRHR enhancer: TRH receptor (human) allosteric enhancement; P34981; TRHR cells, fluo-8 calcium fluorescence, EC20 TRH enhancement; enhancement, % at 2 µM; actives 0.66% (n = 360,000); in the data active = enhancement above about 30%
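Enhancer read-out: after compound pinning and an initial kinetic agonist-mode read, an EC20 of TRH (10 nM final) was injected and fluo-8 calcium signal (Ex 480/Em 530) followed at 1 s/cycle for 100 cycles in TRHR-expressing cells.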
Each line names hits and unclear results; the compound was inactive in the other large screens. Cut-off read from the data, not from the text of the source, unless noted: active = activation above about 30%; inactive = the rest.

Cc1ccc(O)c(-c2cc(C(F)(F)C(F)F)[nH]n2)c1	D1 ag 164
COc1ccc(S(=O)(=O)n2cccc2)c(OC)c1	TRHR enhancer 32
COc1ccc(NCc2cc3cc4c(cc3n(CC(=O)Nc3ccccc3)c2=O)OCO4)cc1	D1 ag 134
COc1ccc(CN2CCCC(C(=O)Nc3cccc(-n4cccn4)c3)C2)cc1 (configuration not stated)	D1 antag -53
Cc1ccc(C)c(CNc2ccc(S(=O)(=O)N3CCCCC3)cc2)c1	none (no result: D1 potentiator)
CCOc1ccccc1NC(=O)C(CC(C)C)NS(=O)(=O)c1ccc2c(c1)CCN2C(C)=O (configuration not stated)	none
COc1cccc(NS(=O)(=O)c2c(C(=O)N3CCCCCC3)c(C)n(C)c2C)c1	TRHR enhancer 32.9
CCCCCC(C(=O)O)C(C)CC(=O)NC1CCCCC1 (configuration not stated)	TRHR enhancer 38
Cc1cc(Br)ccc1NC(=O)c1sc2nc3n(c(=O)c2c1C)CCCC3	none
COc1cc2ccccc2cc1C(=O)Nc1ccc2oc(-c3ccc(F)cc3)nc2c1	none
Cc1cc2c(s1)c1cnn(Cc3cc(C(F)(F)F)cc(Cl)c3F)c(=O)c1n2C	D1 antag -35
O=S(=O)(N/N=C/c1ccc(OC2CSC2)cc1)c1ccccc1	D1 ag 47
Cc1ccc(NC(=O)C2CCC(N3C(=O)C4CCCCC4C3=O)CC2)cc1 (configuration not stated)	none
CN(c1ccc(C(=O)NCCSCc2ccc(Cl)cc2)cc1)S(=O)(=O)c1ccccc1	D1 ag 39
Cc1ccccc1CC1(CO)CCCN(Cc2ccn[nH]2)C1 (configuration not stated)	none
O=C1CC(N2CCN(c3cccc(C(F)(F)F)c3)CC2)C(=O)N1c1ccccc1 (configuration not stated)	D1 ag 53
COc1cccc(NC(=O)CSc2nc(=O)n(Cc3ccncc3)c3c2CCC3)c1	none (no result: D1 antag)
O=C(NC1CCCCC1)c1cc(S(=O)(=O)N2CCCC2)ccc1Cl	none
CSc1ccc(/C=C/c2nc3ccccc3n2S(=O)(=O)c2ccc(Br)cc2)cc1	D1 antag -30
CCOC(=O)c1c(NC(=O)/C=C/c2ccc(C)cc2)sc2c1CCCC2	D1 ag 39
Cc1ccnc(NC(=O)COC(=O)C23CC4CC(CC(C4)C2)C3)n1	none
COc1ccc(CNC(=O)CN(CCC(C)C)S(=O)(=O)c2ccc3c(c2)OCCO3)cc1	D1 antag -32
Cc1ccc(S(=O)(=O)N2CCC(C(=O)OCC(=O)N(C)C3CCS(=O)(=O)C3)CC2)cc1C (configuration not stated)	none
Cc1nc(CSc2nnc(C)s2)cs1	D1 antag -42
O=C(CN1C(=O)C(c2ccc(F)cc2)=NC12CCCCCC2)Nc1ccc(F)c(Cl)c1	none
Cc1ccc(C(=O)Nc2ccccc2N2CCCC2)cc1	none
O=C(N=c1ccn(-c2nc3ccccc3nc2NS(=O)(=O)c2ccccc2)cc1)c1ccccc1Cl	D1 ag 38, TRHR enhancer 39
CC(=O)c1c(C)nc2ccc(Br)cc2c1-c1ccccc1	none
C/C(=C\COc1cc(=O)[nH]c2ccccc12)CCC(O)C(C)(C)O (configuration not stated)	TRHR enhancer 32
CCOC(=O)N1CCN(C(=O)c2c[nH]c3ccc(S(=O)(=O)N(C)c4ccccc4C)cc3c2=O)CC1	D1 antag -33.9
COCCNc1ccc2cc(S(=O)(=O)N3CCCCC3)ccc2n1	none
N=c1c(C(=O)NCC2CCCO2)cc2c(=O)n3ccccc3nc2n1Cc1ccccc1Cl (configuration not stated)	D1 antag -39.2
CNS(=O)(=O)c1cn(CC(=O)Nc2ccc(F)cc2F)cc1S(=O)(=O)NC	none
COc1ccc(CCC(=O)Nc2cccc(S(=O)(=O)N3CCCCCC3)c2)cc1OC	D1 antag -31
CC(C)(C)NC(=O)C(c1ccco1)N(Cc1ccc2c(c1)OCO2)C(=O)c1snc(C(N)=O)c1N (configuration not stated)	none
CC(=O)c1ccc(NC(=O)c2c3c(nc4ccccc24)C(=O)N(C2CCCCC2)C3)cc1	none
Cc1ccc(Oc2ccc(NC(=O)C3=CC=CN4CCS(=O)(=O)N=C34)cc2)cc1	D1 ag 32
Cc1ccc(NS(=O)(=O)c2ccc(C(=O)N3CCCCCC3)cc2)cc1	D1 ag 31
COc1ccc(CNC(=O)CSc2ncc3c(n2)-c2cc(Cl)ccc2N(Cc2ccccc2)S3(=O)=O)cc1OC	none
Cc1ccc(NC(=O)CCCn2c(=O)c3cccn3c3ccccc32)c(C)c1	none
